# Coupling enz = qHTS Assay for Inhibitors of Fructose-1,6-bisphosphate Aldolase from Giardia Lamblia: Coupling assay counterscreen; coupling enzyme system counterscreen, AmpLite Red fluorescence; activity change, negative = inhibition, % at 58.2 µM, hits read low; 0.67% of 290,000 active; AID 2472, 2010; in the data active = activity change below about -30%
#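 Fluorescence at 525 nm excitation and 598 nm emission measured inhibition of the coupled detection system without aldolase. Compounds (at 57.5 uM final) were preincubated 10 min at room temperature with coupling enzyme reagent before a 20 min substrate/AmpLite Red step.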
# NPSR antagonist = qHTS Assay for Antagonists of the Neuropeptide S Receptor: cAMP Signal Transduction; Q6W5P4; CHO-NPSR cells, cAMP TR-FRET, antagonist mode; Potency, µM (top dose mostly 38.3 µM), for inactives: top-dose activity change, negative = inhibition, hits mostly inhibitors; 1% of 220,000 active; active = well fitted curve in the direction sought with a large enough effect; inconclusive = small, poorly fitted or top-dose-only effect, or another doubt; inactive = no such curve, though single readings can be large; an effect the other way counts as inactive or inconclusive; also: potency is read from the fitted curve at half-maximal effect; nearly all actives have a fitted effect of over 50% in size
# ALDH1A1 inh = qHTS Assay for Inhibitors of Aldehyde Dehydrogenase 1 (ALDH1A1); Aldehyde dehydrogenase 1A1 (Homo sapiens), P00352; Purified ALDH1A1, NADH fluorescence, propionaldehyde substrate; Potency, µM (top dose mostly 75.3 µM), for inactives: at the top dose activity, negative = inhibition, usual class: inhibitors; 7.3% of 220,000 active; AID 1030, 2008;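 also: potency is read from the fitted curve at half-maximal effect; plate controls were no enzyme wells and a reference inhibitor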
# KDM4E inh = qHTS Assay for Inhibitors of Human Jumonji Domain Containing 2E (JMJD2E); Lysine-specific demethylase 4E (Homo sapiens), B2RXH2; JMJD2E catalytic domain, FDH-coupled NADH fluorescence (FDH is formaldehyde dehydrogenase); Potency, µM (series often up to 57.1 µM), for the others: at the top dose activity change, negative = inhibition, usual class: inhibitors; 1.6% of 230,000 active; AID 2147, 2009;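 also: potency is read from the fitted curve at half-maximal effect; 0% = wells with enzyme and -100% = buffer wells without enzyme; nearly all actives have a fitted effect of over 50% in size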
# Sfp inh = qHTS Assay for Inhibitors of Bacillus subtilis Sfp phosphopantetheinyl transferase (PPTase). Potency, µM, inactives show largest response in the series, negative = inhibition, actives largely listed as inhibitors. 3.5% of 310,000 active. 4'-phosphopantetheinyl transferase ffp (Bacillus subtilis), Q9F4F7. AID 1490, 2009. Biochemical Sfp PPTase activity, qHTS; active = well fitted curve in the direction sought with a large enough effect; inconclusive = small, poorly fitted or top-dose-only effect, or another doubt; inactive = no such curve, though single readings can be large; an effect the other way counts as inactive or inconclusive;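 also: the enzyme is Sfp with the accession as filed and its product quenches rhodamine fluorescence; potency is read from the fitted curve at half-maximal effect; 0% = enzyme reaction without inhibitor and -100% = no enzyme wells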
#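 Fluorescence-quenching assay with 15 nM Sfp, 5 uM rhodamine-CoA and 12.5 uM BHQ-2-labelled ybbR peptide in pH 7.6 Hepes/MgCl2 buffer. Enzyme was pre-incubated with compound for 15 min at room temperature. Rate was taken from the 30-min fluorescence change (525/598 nm).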
# RGS12 GoLoco inh = qHTS Assay for Inhibitors of RGS12 GoLoco Motif Activity (Red Fluorophore); Guanine nucleotide-binding protein G(i) subunit alpha-1 (Homo sapiens), P63096; Gai1:RGS12 GoLoco peptide FP, rhodamine, 10 min; 0.44% of 230,000 active; Potency, µM (series often up to 61.6 µM), for inactives: top-dose activity, negative = inhibition, usual class: inhibitors; AID 880, 2007; active = well fitted inhibition curve with a large enough effect, not every such curve was filed as active; inactive = no such curve, though single readings can be large or run the other way; also: potency is read from the fitted curve at half-maximal effect; nearly all actives have a fitted effect of over 30% in size
# Target sequence (P63096 whole entry, looked up): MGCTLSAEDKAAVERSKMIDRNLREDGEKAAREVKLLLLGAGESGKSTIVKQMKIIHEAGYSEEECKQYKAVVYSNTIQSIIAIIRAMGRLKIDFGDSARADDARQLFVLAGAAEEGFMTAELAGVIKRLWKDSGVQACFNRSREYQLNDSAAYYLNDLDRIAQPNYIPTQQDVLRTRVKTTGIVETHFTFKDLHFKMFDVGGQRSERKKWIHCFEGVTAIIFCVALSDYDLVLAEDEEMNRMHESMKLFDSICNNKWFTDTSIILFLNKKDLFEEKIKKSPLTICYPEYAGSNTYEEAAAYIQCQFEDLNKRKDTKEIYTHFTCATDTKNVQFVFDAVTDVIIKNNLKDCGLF
# Numbers without * were called inactive; u = inconclusive; x = not tested or not shown; [ ] = another dose, or the depositor's remark. Only some compounds are listed: those with a hit (about 8.5% of all), similar ones and a draw of the others. Unless noted, calls follow the shape of the dose curve; as a rule, active = well fitted inhibition curve with a large enough effect (not every such curve was filed as active); inconclusive = small, poorly fitted or top-dose-only effect, or another doubt; inactive = no such curve, though single readings can be large or run the other way. Unless noted, % is scaled to controls: 0 for no effect and ±100 for the full control effect.
SMILES,Coupling enz,NPSR antagonist,ALDH1A1 inh,KDM4E inh,Sfp inh,RGS12 GoLoco inh
O=C(C(Cl)Cl)N1c2ccccc2OCC1c1ccccc1 (stereo not drawn),-15.5,-22.5%[46.1 µM],1.26µM*,-14.0%,-3.7%,-1.0%
CC(=O)c1cccc(NC2c3ncccc3C(=O)N2Cc2ccco2)c1 (stereo not drawn),-0.1,-3.2%[46.1 µM],-11.4%,-13.5%,79.4µM*,-0.9%
O=C(N/N=C/C=C/c1ccco1)c1cccnc1,-18.2,-7.5%[46.1 µM],u,u,35.5µM*,13.7%
CC(Sc1nnc(N)s1)C(=O)Nc1ccc2c(c1)OCCO2 (stereo not drawn),x,x,x,x,11.3%,x
N#Cc1cccc(-c2nc3cnc(Oc4cccc(Cl)c4)nc3n(C3CC3)c2=O)c1,-0.1,x,25.1µM*,x,6.7%,8.9%
O=c1c2c([N+](=O)[O-])cc([N+](=O)[O-])cc2sn1Cc1ccccc1,0.9,x,x,x,2.24µM*,x
Cc1[nH][nH]c(=O)c1C(c1c(C)[nH][nH]c1=O)c1cn(Cc2cccc3ccccc23)c2ccccc12,-50.9*,-17.2%[46.1 µM],0.316µM*,28.0%,-15.4%,11.3%
CCOC(=O)c1ccc(NC(=S)NCCc2ccc(OC)c(OC)c2)cc1,-3.6,9.2%,x,-0.4%,0.6%,9.3%
CN(Cc1nccs1)C(=O)CC1C(=O)NCCN1Cc1ccc(-c2ccccc2)cc1 (stereo not drawn),-16.6,20.7%,x,u,44.7µM*,-19.8%
CC[n+]1ccc(/C=C/c2ccc(N(C)C)cc2)c2ccccc21,-10.1,u,22.4µM*,u,u,267.0%
COc1ccc(CCNC(=O)C(=O)NCC2OCCN2S(=O)(=O)c2ccccc2)cc1 (stereo not drawn),-0.3,x,x,x,19.9%,x
CCOc1ccc(Cc2onc3c2C(=O)CC(C)(C)C3)cc1OCC,4.0,0.6%,8.91µM*,1.1%,-1.8%,-4.2%
O=C(NC1CC1)C1=C[C@H](c2ccc3c(c2)OCO3)C[C@H](OCc2ccc(CO)cc2)O1,-0.5,3.8%,-6.3%,-24.3%,7.5%,1.8%
CCc1cc(=O)oc2cc(C)cc(OCC(=O)N3CCC(C(=O)NC(C)C)(c4ccccc4)CC3)c12,x,x,x,x,12.6%,x
CCOC(=O)c1ccc(S(=O)(=O)N2CCN(C3CCCC3)CC2)cc1,4.6,-6.5%,u,-7.3%,17.8µM*,11.5%
COc1ccc(NC(=O)C(NC(=O)c2ccc(C)cc2)c2ccccc2)cc1 (stereo not drawn),0.6,x,x,x,-7.2%,x
Cc1ccc2[nH]c3c(c2c1)CCN(C)C3,0.2,x,x,x,16.0%,x
CC(=O)CCc1oc2ccc(C)cc2c1-c1ccc(C)o1,-0.6,-38.3%,u,-7.8%,22.4µM*,-13.2%
S=C(NCc1ccco1)N1CCN(c2ccccc2Cl)CC1,0.1,-32.8%,u,10.8%,-1.2%,2.4%
COc1ccc(OC)c2c(C)c(C)[nH]c12,-6.9,-13.6%,x,u,10µM*,-5.3%
CN(C)CCCNc1ccc(-c2nn(C)c(=O)c3ccccc23)cc1[N+](=O)[O-],-1.3,-6.1%,4.6%,0.7%,10.7%,11.7%
CCCc1cc(=O)oc2cc(C)cc(OCC(=O)N[C@@H](CSCc3ccccc3)C(=O)O)c12,9.2,x,x,x,8.4%,x
CC(=O)NC(CC(=O)Nc1ccc2c(c1)OCCO2)c1ccccc1 (stereo not drawn),3.6,x,x,x,16.1%,x
CCOc1ccc(S(=O)(=O)NCc2ccccc2Cl)cc1C(N)=O,-36.8*,16.7%,4.4%,-6.3%,-14.8%,-5.5%
NC(=O)C1CCN(C2=C(NS(=O)(=O)c3ccc(Br)cc3)C(=O)c3ccccc3C2=O)CC1,-32.1*,x,x,x,-7.9%,x
COC(=O)c1ccc(CN2C(=O)c3ccccc3C2=O)o1,4.6,x,x,x,5.8%,x
COc1ccc(Cn2c(O)cc(=O)[nH]c2=O)cc1,11.0,-10.1%[46.1 µM],u,-29.1%,44.7µM*,61.6%
CC(CNc1ccccc1O)C(=O)O (stereo not drawn),-10.9,2.0%,u,u,50.1µM*,-3.8%
Cn1c(SCC(=O)N/N=C/C=C/c2ccccc2[N+](=O)[O-])nc2ccccc21,1.2,-2.0%,u,2.4%,5.9%,2.8%
